Laboratory results: the supplement of paper PMC11732987, “Enantioselective OTUD7B fragment discovery through chemoproteomics screening and high-throughput optimisation” (Communications Chemistry, 2025)

Key:
Test in all cases: log2 ratio of Biotin-Ahx-Ub-VS probe labelling (fragment/DMSO); higher = less target engagement (more negative = stronger competition), active = hit call of the paper (q ≤ 0.05, log2 ratio ≤ -1)
Settings in all cases: compound concentration: 200 uM; treatment time: 3 h
OTUD6B = target: T1, OTUD6B (UniProt Q8N6M0)
T1 sequence (whole entry): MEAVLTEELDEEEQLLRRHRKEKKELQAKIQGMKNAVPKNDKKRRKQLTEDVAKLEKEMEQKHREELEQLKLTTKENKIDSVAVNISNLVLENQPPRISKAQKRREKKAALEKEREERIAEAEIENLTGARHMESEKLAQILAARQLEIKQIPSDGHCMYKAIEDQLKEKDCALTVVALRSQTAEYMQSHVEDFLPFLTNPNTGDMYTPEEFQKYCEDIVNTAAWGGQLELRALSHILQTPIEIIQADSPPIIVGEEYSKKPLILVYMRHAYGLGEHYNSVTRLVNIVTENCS
How it was run: (§1)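 Using Biotin-Ahx-Ub-VS at 0.5 µM final for 1 h, DUBs were labelled in HEK293T lysate (495 µg per sample) that had first been treated in triplicate with fragment at 200 µM or vehicle for 3 h. NeutrAvidin enrichment, LysC and trypsin digestion and diaPASEF LC-MS/MS followed. Spectronaut label-free quantities were global-median-normalised. Values are average log2 fragment/vehicle ratios by unpaired t-test, using proteins with ≥2 unique peptides.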

OTUD7B = target: T2, OTUD7B (UniProt Q6GQQ9)
T2 sequence (whole entry): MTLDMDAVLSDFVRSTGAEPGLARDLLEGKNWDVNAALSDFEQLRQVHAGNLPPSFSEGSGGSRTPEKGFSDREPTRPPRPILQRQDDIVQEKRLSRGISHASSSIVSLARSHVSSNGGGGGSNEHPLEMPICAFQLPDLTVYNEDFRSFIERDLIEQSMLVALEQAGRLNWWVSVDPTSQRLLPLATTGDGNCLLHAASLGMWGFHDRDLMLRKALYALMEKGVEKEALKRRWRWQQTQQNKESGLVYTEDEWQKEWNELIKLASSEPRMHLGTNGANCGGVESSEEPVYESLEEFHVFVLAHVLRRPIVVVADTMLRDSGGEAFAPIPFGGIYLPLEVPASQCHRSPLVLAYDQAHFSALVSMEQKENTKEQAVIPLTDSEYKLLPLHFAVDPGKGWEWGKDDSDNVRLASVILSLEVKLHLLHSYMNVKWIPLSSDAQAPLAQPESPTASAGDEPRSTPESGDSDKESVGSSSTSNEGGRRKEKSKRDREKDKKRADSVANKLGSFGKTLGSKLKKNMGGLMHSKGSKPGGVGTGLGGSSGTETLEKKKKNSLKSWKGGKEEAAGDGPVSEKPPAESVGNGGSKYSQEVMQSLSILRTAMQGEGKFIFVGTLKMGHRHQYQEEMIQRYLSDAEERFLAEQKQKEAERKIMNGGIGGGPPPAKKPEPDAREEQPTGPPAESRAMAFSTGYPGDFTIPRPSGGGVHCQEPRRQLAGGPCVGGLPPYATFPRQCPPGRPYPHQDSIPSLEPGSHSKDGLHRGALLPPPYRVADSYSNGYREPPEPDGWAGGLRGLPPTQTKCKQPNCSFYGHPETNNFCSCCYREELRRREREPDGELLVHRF
How it was run: as §1

PRPF8 = PRPF8 (UniProt Q6P2Q9)
How it was run: as §1

PSMD7 = target: T3, PSMD7 (UniProt P51665)
T3 sequence (whole entry): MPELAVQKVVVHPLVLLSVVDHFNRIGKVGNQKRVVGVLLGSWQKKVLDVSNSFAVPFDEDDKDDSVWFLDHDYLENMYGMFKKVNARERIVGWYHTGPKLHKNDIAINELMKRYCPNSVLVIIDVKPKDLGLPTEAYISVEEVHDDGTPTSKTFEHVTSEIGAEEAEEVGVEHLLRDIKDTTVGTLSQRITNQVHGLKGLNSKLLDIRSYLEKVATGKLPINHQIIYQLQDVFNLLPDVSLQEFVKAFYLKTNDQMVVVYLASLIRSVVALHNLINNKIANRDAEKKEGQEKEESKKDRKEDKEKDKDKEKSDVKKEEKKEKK
How it was run: as §1

UCHL1 = UCHL1 (UniProt P09936)
UCHL1, sequence (P09936 whole entry, looked up): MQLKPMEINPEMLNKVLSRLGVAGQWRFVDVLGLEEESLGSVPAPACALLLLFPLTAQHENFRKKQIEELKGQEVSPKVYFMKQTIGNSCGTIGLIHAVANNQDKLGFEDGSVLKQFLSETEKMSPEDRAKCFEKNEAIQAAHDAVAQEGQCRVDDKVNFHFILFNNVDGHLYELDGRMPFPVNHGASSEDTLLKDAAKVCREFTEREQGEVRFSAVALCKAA
How it was run: as §1

UCHL3 = target: T4, UCHL3 (UniProt P15374)
T4 sequence (whole entry): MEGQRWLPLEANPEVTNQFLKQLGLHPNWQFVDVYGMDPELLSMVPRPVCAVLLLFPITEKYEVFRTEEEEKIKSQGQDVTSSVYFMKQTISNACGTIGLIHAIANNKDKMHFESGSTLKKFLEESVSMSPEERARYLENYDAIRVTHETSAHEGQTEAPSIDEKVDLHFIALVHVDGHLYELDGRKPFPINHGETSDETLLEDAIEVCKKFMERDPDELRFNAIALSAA
How it was run: as §1

UCHL5 = target: T5, UCHL5 (UniProt Q9Y5K5)
T5 sequence (whole entry): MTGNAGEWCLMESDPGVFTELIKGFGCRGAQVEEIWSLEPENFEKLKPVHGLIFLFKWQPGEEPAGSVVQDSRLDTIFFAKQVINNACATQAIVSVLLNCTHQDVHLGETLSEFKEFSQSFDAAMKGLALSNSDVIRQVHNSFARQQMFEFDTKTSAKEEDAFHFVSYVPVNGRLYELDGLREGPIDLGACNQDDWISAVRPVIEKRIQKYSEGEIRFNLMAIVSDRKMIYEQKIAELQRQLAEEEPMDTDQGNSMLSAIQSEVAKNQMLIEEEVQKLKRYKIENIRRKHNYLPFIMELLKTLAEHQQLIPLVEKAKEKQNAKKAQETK
How it was run: as §1

USP10 = USP10 (UniProt Q14694)
USP10, sequence (Q14694 whole entry): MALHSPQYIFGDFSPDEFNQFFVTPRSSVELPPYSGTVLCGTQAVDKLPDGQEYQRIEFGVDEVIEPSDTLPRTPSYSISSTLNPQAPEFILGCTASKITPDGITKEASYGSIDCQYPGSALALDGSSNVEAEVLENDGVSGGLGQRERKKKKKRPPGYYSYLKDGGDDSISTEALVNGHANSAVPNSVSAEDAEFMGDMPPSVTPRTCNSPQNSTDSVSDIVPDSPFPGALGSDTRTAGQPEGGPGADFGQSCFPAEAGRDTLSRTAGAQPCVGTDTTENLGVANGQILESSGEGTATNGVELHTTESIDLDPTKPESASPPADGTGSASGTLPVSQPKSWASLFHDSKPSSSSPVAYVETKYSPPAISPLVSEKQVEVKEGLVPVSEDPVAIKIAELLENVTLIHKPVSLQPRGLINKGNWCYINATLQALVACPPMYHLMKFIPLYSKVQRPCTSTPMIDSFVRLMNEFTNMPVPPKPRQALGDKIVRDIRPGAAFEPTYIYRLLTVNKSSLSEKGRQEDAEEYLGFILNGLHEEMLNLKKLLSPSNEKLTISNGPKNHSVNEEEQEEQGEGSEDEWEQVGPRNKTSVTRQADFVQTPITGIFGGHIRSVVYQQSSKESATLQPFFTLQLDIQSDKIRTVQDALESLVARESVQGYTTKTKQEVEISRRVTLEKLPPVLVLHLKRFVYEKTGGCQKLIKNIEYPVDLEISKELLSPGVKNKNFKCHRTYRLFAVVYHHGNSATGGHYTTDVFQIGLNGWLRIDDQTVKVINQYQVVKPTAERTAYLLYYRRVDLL
How it was run: as §1

USP15 = target: T6, USP15 (UniProt Q9Y4E8)
T6 sequence (whole entry): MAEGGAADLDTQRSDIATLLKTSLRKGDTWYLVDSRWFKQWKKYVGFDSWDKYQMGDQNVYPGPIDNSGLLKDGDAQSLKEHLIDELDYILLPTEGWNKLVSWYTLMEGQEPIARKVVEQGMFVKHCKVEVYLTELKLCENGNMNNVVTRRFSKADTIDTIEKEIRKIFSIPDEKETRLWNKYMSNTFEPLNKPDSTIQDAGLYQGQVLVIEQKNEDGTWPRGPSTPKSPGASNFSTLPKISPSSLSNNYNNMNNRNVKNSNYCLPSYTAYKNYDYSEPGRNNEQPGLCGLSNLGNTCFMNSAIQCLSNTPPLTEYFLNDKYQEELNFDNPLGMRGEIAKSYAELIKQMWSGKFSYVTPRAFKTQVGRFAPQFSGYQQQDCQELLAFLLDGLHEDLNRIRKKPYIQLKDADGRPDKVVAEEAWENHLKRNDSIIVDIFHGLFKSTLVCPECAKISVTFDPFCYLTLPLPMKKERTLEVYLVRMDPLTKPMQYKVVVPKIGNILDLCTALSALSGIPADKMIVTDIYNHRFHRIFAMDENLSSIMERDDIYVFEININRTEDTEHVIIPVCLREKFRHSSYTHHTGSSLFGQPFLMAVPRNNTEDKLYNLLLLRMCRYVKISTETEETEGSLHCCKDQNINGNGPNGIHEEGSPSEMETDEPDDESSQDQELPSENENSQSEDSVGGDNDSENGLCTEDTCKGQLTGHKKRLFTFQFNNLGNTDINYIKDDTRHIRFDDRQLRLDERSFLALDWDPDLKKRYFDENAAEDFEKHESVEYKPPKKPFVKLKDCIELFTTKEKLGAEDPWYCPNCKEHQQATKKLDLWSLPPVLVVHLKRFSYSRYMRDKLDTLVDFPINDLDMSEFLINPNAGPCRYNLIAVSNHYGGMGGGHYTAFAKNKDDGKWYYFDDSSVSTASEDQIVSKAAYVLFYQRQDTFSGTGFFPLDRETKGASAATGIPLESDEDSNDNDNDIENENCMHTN
How it was run: as §1

USP16 = USP16 (UniProt Q9Y5T5)
USP16, sequence (Q9Y5T5 whole entry, looked up): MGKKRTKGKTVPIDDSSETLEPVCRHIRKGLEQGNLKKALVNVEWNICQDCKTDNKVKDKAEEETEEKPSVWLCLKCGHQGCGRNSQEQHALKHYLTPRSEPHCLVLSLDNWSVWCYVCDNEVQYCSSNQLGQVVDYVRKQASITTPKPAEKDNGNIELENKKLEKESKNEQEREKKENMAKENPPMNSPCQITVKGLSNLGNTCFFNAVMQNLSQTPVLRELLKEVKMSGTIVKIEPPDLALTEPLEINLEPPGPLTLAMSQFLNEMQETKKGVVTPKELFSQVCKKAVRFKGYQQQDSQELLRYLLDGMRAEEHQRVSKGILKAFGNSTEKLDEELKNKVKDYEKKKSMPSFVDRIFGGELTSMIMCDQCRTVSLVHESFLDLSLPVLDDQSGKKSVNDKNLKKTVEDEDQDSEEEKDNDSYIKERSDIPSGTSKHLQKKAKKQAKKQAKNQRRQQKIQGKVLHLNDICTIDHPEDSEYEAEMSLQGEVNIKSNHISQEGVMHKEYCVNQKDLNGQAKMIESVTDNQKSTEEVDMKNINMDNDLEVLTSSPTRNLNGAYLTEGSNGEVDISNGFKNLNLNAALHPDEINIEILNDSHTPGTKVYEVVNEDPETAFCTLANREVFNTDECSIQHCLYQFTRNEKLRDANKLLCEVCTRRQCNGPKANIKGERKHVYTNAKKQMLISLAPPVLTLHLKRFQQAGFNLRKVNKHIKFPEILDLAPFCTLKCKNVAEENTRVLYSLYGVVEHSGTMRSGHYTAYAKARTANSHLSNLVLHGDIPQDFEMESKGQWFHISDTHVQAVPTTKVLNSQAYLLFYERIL
How it was run: as §1

Measured: log2 ratio of Biotin-Ahx-Ub-VS probe labelling

O=C(CCl)N1c2ccccc2NC(=O)C12CCCC2
inactive: OTUD6B -0.0738 | OTUD7B -0.0903 | PRPF8 -0.16 | PSMD7 0.0949 | UCHL1 -0.493 | UCHL3 0.749 | UCHL5 -0.148 | USP10 -0.393 | USP15 0.113 | USP16 0.103
